A selection: hits, their analogues and other compounds. The true share with any hit is near 0.93%.
CIT2 TOR yeast = modulators of CIT2-GFP expression in yeast, primary screen, S. cerevisiae, GFP fusion, multiplex flow cytometry, MLPCN library; S. cerevisiae CIT2-GFP strain, 3 h; 100 means same as DMSO wells; GFP response vs DMSO, % at 10 µM; hit rate 0.065% among 320,000;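 active = GFP response relative to DMSO above a set limit, near the screen mean plus 3 SD, cut at about 150% in these data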;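 also: ratio of well median GFP fluorescence to mean of DMSO wells on the plate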
MEP2 TOR yeast = modulators of MEP2-GFP levels in yeast, primary screen, S. cerevisiae, multiplex flow cytometry, MLPCN library | S. cerevisiae MEP2-GFP strain, 3 h; 100% = DMSO control level | GFP response vs DMSO, % at 10 µM | hit rate 0.51% among 330,000 | AID 2016, 2009;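 active = GFP response versus DMSO above a set limit, roughly screen mean plus 3 SD, cut at about 180% in these data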;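 also: median GFP fluorescence of the barcode-gated MEP2-GFP cells per well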
AGP1 TOR yeast = modulators of AGP1-GFP expression in yeast TOR pathway, primary screen, cell-based, multiplex flow cytometry, S. cerevisiae, MLPCN library | AID 2066, 2009 | GFP response vs DMSO, % at 10 µM | hit rate 0.02% among 320,000 | 3 h; GFP as percent of DMSO wells;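 active = GFP response relative to DMSO above a set limit, near screen average plus 3 SD, cut at about 150% in these data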;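 also: median GFP channel fluorescence of the gated AGP1 strain per well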
LAP4-GFP MLPCN = modulators of LAP4-GFP expression in yeast, primary screen, S. cerevisiae, multiplex flow cytometry, MLPCN library | 3 h; median GFP as percent of DMSO wells | GFP response vs DMSO, % at 10 µM | hit rate 0.34% among 320,000;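 active = GFP response vs DMSO above a set limit, about the screen mean plus 3 SD, cut at about 150% in these data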
RPL19A TOR yeast = RPL19A-GFP expression modulators in yeast, primary screen, cell-based, S. cerevisiae, multiplex flow cytometry, MLPCN; percent response vs DMSO, % at 10 µM; AID 2025, 2009; S. cerevisiae RPL19A-GFP strain, 3 h; stronger effect = lower value; hit rate 0.3% among 330,000;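 active = percent response vs DMSO below 50%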;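 also: median channel GFP fluorescence of the barcoded RPL19A-GFP strain; lower means less RPL19A-GFP as with rapamycin TOR inhibition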
LAP4-GFP pick2 = LAP4-GFP expression modulators in yeast, confirmation, cell-based, second cherry pick, flow cytometry; hit rate 20% among 590; S. cerevisiae LAP4-GFP strain, 3 h; AID 2621, 2010; GFP response vs DMSO, % at 10 µM; shares compounds with LAP4-GFP MLPCN;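 active = GFP signal as percent of the solvent control above about 150%, meaning raised reporter expression, limit read from the data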
MEP2-GFP pick2 = modulators of MEP2-GFP levels in yeast, confirmation, S. cerevisiae, flow cytometry GFP, second cherry picks; S. cerevisiae MEP2-GFP strain, 3 h; shares compounds with LAP4-GFP MLPCN; hit rate 10% among 590; GFP response vs DMSO, % at 10 µM; AID 2622, 2010;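 active = GFP signal above 150% of the solvent control wells, that is a rise of more than half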;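 also: median channel GFP fluorescence of all gated yeast cells per well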
RPL19A GFP CP2 = RPL19A-GFP modulators in TOR pathway yeast, confirmation, cell-based, S. cerevisiae, flow cytometry, second cherry pick; hit rate 3% among 590; S. cerevisiae RPL19A-GFP strain, 3 h; stronger effect = lower value; 100% means same as DMSO wells; shares compounds with LAP4-GFP MLPCN; GFP response vs DMSO, % at 10 µM;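 active = under 65% GFP response relative to DMSO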;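 also: median GFP channel fluorescence per well over the all cells gate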
CIT2 GFP CP2 = modulators of CIT2-GFP expression in yeast, confirmation, flow cytometry, second cherry pick, single plex | AID 2624, 2010 | S. cerevisiae CIT2-GFP strain, 3 h; DMSO control wells read 100% | hit rate 8% among 590 | GFP response vs DMSO, % at 10 µM | shares compounds with LAP4-GFP MLPCN;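 active = GFP response vs DMSO above about 150%, limit read from the data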;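 also: median green fluorescence per well over all gated yeast cells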
AGP1 GFP CP2 = AGP1-GFP expression modulators, hit retest, confirmation, cell-based, flow cytometry, S. cerevisiae, cherry pick set 2 | AID 2643, 2010 | 590 tested, under 10 active | shares compounds with LAP4-GFP MLPCN | S. cerevisiae AGP1-GFP strain, 3 h | percent response vs DMSO, % at 10 µM;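 active = over 150 percent of DMSO response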;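 also: median GFP channel fluorescence over all cells without mother daughter split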
Yeast autofluor = compound autofluorescence in yeast s288c, dose response, artefact control for yeast TOR pathway GFP screen, s288c strain. shares compounds with LAP4-GFP MLPCN. S. cerevisiae s288c, 520 nm autofluorescence, flow cytometry, 3 h; stronger effect = higher value; zero means same as solvent-only cells. fluorescence change (kMESF span) at 33 µM. 610 tested, under 10 active. AID 2757, 2010;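 active = fluorescence span over the dose series, or activity score, above about 33, limit read from the data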
s288c autofl DR = autofluorescence of compounds in yeast s288c, dose response, artefact control for yeast TOR pathway GFP screen, primary hits, KU SAR, s288c parental | shares compounds with LAP4-GFP MLPCN | S. cerevisiae s288c parental, compound autofluorescence, flow cytometry, 3 h | fluorescence change (span) at 33 µM | 110 tested, under 10 active | AID 488829, 2010;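 active = fluorescence change span, or the activity score built from it, above 25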
TORC1 bypass gr = wild-type yeast growth inhibition sparing TORC1 bypass cells, mechanism study for yeast TOR pathway GFP screen, BY4741 wild type, TORC1 bypass strain; shares compounds with LAP4-GFP MLPCN; S. cerevisiae BY4741 spot growth rating, 48-72 h; stronger effect = lower value; growth rating (0-3) at 30 µM; 120 tested, under 10 active; AID 504456, 2011;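 active = growth rating at most 1 for wild type yeast while the TORC1 bypass strain still grows fully, rated 3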
Numbers stand for hits; n = inactive; x = no result shown.

SMILES	CIT2 TOR yeast	MEP2 TOR yeast	AGP1 TOR yeast	LAP4-GFP MLPCN	RPL19A TOR yeast	LAP4-GFP pick2	MEP2-GFP pick2	RPL19A GFP CP2	CIT2 GFP CP2	AGP1 GFP CP2	others
O=C(CCNc1ccc(F)c(Cl)c1)c1ccco1	n	n	n	n	n	x	x	x	x	x
Cc1ccc(-n2nc(C)c3c(C)c(CCC(=O)O)c(C)nc32)cc1C	n	n	n	n	n	x	x	x	x	x
COc1ccc(N2C(=O)C(Cl)=C(Nc3c(C)n(C)n(-c4ccccc4)c3=O)C2=O)cc1	n	n	n	n	n	x	x	x	x	x	Yeast autofluor=n
Cc1c(NC2=C(Cl)C(=O)N(c3ccccc3Cl)C2=O)c(=O)n(-c2ccccc2)n1C	n	n	n	n	n	x	x	x	x	x	Yeast autofluor=n
COc1ccccc1Nc1nc(NCCO)nc(N)c1[N+](=O)[O-]	n	n	n	n	n	x	x	x	x	x
CCOc1ccc(CCNC(=O)C(C)N2C(=O)CC(C)(C)Sc3ccccc32)cc1 (stereo not given)	n	n	n	n	n	x	x	x	x	x
COc1ccc(S(=O)(=O)N2CCc3ccccc32)cc1C(=O)NC1(C)CCS(=O)(=O)C1 (stereo not given)	165.3	n	n	158.2	n	n	n	n	n	n
CCOc1ccc(N2C(=O)C(Cl)=C(Nc3ccccc3O)C2=O)cc1	n	n	n	n	n	x	x	x	x	x	Yeast autofluor=n
CC(=O)c1cccc(CN2CCN(C(C)C)C(CCO)C2)c1 (stereo not given)	n	n	n	n	n	x	x	x	x	x
O=C(/C=C/c1ccc(Cl)cc1)c1cccnc1	n	n	n	n	n	n	n	n	n	n
Cc1onc(-c2ccccc2)c1C(=O)N1CCCN(C(=O)c2c(-c3ccccc3)noc2C)CC1	x	n	n	n	n	x	x	x	x	x
N#C/C(=C/c1ccc(N2CCCCC2)o1)c1cccc(F)c1	n	n	n	151.6	n	n	n	n	n	n
O=C(Nc1ccc(O)cc1)C1CCCN1S(=O)(=O)c1ccc(F)cc1 (stereo not given)	n	195.5	n	n	n	n	n	n	n	n	Yeast autofluor=n
O=C(NCCSCc1ccco1)c1ccc(=O)[nH]c1	n	n	n	n	n	x	x	x	x	x
CCCC1=NN2C(=N)/C(=C\c3ccc(OCCOc4ccc(NC(C)=O)cc4)c(OC)c3)C(=O)N=C2S1	n	n	n	n	n	x	x	x	x	x
O=C(Nc1ccc(N2CCN(C(=O)c3ccco3)CC2)cc1)c1cccnc1Cl	n	n	n	n	n	x	x	x	x	x
Nc1c(C(=O)NC2CC2)sc2nc3c(c(-c4ccco4)c12)CC/C3=C/c1ccco1	n	261.4	n	195.4	n	n	n	n	n	n
C[C@@H](NC(=O)[C@@H]1Cc2ccccc2CN1C(=O)OC(C)(C)C)C(=O)NC1CCCC1	n	n	n	n	n	x	x	x	x	x
Cc1cccc(N2CCN(CC(=O)Nc3ccc(S(=O)(=O)N4CCOCC4)cc3)CC2)c1C	n	n	n	n	n	x	x	x	x	x
COc1ccccc1NC(=O)C(C)OC(=O)CCC1CCCCC1 (stereo not given)	n	n	n	n	n	x	x	x	x	x
CCCCN(C)CCCNC(=O)C1(O)c2ccccc2NC(=O)N1c1ccc(Cl)cc1 (stereo not given)	n	n	n	n	n	x	x	x	x	x
COc1ccccc1CN1CC(C(=O)N(C)Cc2ccncc2C)CCC1=O (stereo not given)	n	n	n	n	n	x	x	x	x	x
O=C(CCS(=O)(=O)c1ccccc1)Nc1nc(-c2ccccn2)cs1	n	n	n	n	n	n	n	n	n	n	Yeast autofluor=n
Cc1[nH][nH]c(=O)c1C(c1ccc(-c2ccc(Cl)c(Cl)c2)o1)c1c(C)[nH][nH]c1=O	n	n	n	217.2	n	x	x	x	x	x	Yeast autofluor=n
COCCCn1c(=O)c2ccccc2n(Cc2cc(C(=O)OC)ccc2OC)c1=O	n	n	n	n	n	x	x	x	x	x
SMILES	CIT2 TOR yeast	MEP2 TOR yeast	AGP1 TOR yeast	LAP4-GFP MLPCN	RPL19A TOR yeast	LAP4-GFP pick2	MEP2-GFP pick2	RPL19A GFP CP2	CIT2 GFP CP2	AGP1 GFP CP2	others
Cc1cc(F)ccc1NC(=O)Cn1c(C)csc1=O	n	n	n	n	n	x	x	x	x	x
O=C(CNC(=O)c1ccccc1)OCC(=O)c1ccc(Cl)s1	n	n	n	189.8	n	n	n	n	n	n
Cc1cccc(N(CC(=O)NC2CCCC2)C(=O)CNC(=O)c2ccco2)c1C	n	n	n	n	n	x	x	x	x	x
COCCN(CCOC)S(=O)(=O)c1ccc(NC(=O)c2cnccn2)cc1	n	n	n	n	n	x	x	x	x	x
CS(=O)(=O)N1N=C(c2ccco2)CC1c1ccc(Cl)cc1 (stereo not given)	n	n	n	n	n	x	x	x	x	x
C[C@@]12C(=O)Nc3ccc(Cl)cc3C(=O)N1[C@H]1c3ccccc3OC[C@@H]1[C@@H]2c1ccccc1	n	n	n	156.9	n	n	n	n	n	n
Cc1cccc(C)c1NC(=O)CNC(=O)CCCN1C(=O)c2cccc3cccc(c23)C1=O	414	449	182	375	n	n	n	n	n	n
CC1=CC(=O)c2ccccc2C1=O	n	n	n	n	n	x	x	x	x	x

Screens from PubChem BioAssay.
